Holding throughout (set-up): scale not given: direction of the effect not stated beside the values
For assay [1], the target named is Protein translocase subunit SecA (Escherichia coli (strain K12)) (UniProt P10408). Put plainly: Assay to Identify E. coli SecA ATPase Inhibitors. In kind it is functional. The settings on record: 30 µM.
The target of assay [2] is T1, Ubiquitin-activating enzyme e1, putative (Leishmania donovani (strain BPK282A1)) (UniProt E9BSI1).
T1 sequence (whole entry): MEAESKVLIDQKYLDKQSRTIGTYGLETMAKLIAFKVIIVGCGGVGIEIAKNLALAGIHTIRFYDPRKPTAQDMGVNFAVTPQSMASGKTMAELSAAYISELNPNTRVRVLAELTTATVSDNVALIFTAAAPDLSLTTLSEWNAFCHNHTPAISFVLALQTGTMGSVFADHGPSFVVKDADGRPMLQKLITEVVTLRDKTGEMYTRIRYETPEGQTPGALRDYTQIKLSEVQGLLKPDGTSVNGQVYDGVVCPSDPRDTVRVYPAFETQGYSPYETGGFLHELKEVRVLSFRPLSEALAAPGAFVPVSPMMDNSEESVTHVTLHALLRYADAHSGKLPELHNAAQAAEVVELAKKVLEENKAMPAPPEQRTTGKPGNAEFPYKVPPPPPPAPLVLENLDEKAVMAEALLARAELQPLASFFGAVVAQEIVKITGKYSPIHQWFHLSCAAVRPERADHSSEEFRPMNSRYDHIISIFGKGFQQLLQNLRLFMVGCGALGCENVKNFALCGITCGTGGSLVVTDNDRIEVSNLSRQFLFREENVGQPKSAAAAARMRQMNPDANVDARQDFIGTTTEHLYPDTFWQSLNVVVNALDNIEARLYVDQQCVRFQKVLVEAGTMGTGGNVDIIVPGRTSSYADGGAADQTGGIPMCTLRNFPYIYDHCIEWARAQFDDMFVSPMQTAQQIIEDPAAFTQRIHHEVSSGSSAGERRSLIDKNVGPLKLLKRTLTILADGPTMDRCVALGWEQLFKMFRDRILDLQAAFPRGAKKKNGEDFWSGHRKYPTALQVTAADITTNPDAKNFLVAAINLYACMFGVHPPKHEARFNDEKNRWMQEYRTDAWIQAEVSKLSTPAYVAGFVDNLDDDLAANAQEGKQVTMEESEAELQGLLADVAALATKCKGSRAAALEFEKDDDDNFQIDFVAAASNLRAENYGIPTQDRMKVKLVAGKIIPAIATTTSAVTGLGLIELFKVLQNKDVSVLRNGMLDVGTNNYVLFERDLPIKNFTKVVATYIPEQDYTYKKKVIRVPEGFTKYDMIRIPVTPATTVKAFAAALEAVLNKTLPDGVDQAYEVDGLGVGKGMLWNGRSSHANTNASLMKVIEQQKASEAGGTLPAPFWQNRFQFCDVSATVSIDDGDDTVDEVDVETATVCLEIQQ
Put plainly: Leishmania donovani Ubiquitin Activating Enzyme (LdE1). It counts as functional. Conditions: 30 µM.

In assay [3] the target is AMP-activated protein kinase, AMPK (Homo sapiens) (UniProt P54646+O43741+P54619+Q9UGJ0+Q9Y478+Q13131+Q9UGI9). Briefly: AMP-dependent Kinase enzyme assay. An in vitro enzyme assay that detects ADP turnover that is directly proportional to AMPK activity. This uses naive AMPK that is activated during the assay with MK-8722. In kind it is functional. Conditions: 30 µM.
Assay [4] addresses Sialic acid-binding Ig-like lectin 9 (Homo sapiens) (UniProt Q9Y336). Briefly: Hs-Siglec9 ALPHAscreen SOP 20170721. The settings on record: 10 µM.
Assay [5] relates to Trypanosoma cruzi. Put plainly: Trypanosoma cruzi phosphomannomutase and mannose-1-phosphate guanylyltransferase assay. In kind it is functional. Conditions: 10 µM.
Assay [6] concerns the target T2, Arginase-2, mitochondrial (Homo sapiens) (UniProt P78540).
T2 sequence (whole entry): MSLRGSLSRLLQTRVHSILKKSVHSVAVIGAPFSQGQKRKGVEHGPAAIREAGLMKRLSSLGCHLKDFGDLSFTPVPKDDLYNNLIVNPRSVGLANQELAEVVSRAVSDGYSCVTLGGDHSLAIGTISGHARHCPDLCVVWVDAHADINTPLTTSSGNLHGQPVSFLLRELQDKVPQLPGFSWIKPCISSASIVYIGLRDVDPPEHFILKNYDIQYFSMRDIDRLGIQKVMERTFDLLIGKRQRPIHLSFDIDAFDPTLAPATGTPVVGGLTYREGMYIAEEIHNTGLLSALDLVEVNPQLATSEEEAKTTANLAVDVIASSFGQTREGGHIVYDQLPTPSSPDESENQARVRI
Put plainly: in vitro enzyme assay to detect the production of urea directly proportional to the activity of Arginase II. Note: in the data most compounds retested in dose-response had high values. In kind it is functional. The settings on record: 33.3 µM.

Assay [7] has as its target T3, Proteasome subunit beta (Trypanosoma cruzi) (UniProt O96673).
T3 sequence (whole entry): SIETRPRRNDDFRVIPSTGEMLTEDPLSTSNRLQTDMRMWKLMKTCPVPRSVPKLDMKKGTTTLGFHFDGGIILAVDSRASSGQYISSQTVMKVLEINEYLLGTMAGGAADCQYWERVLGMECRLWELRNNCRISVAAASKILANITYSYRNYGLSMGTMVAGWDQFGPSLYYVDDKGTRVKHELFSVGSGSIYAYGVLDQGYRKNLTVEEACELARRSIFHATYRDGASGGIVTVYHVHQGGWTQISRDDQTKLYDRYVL
Put plainly: Trypanosoma cruzi proteasome chymotrypsin-like activity (TcProtChymo) assay. Note: in the data most compounds retested in dose-response had high values. It counts as functional. The settings on record: 9.37 µM.

For assay [8], the species on record is Homo sapiens. Briefly: To identify inhibition of the IFN signalling (Jak-Stat) pathway via expression of an eGFP reporter gene under the control of an IFN-stimulated response element (ISRE) containing MxA promoter. It counts as functional. Conditions: 30 µM.
Assay [9] concerns the target T4, Tyrosyl-tRNA synthetase, putative (Trypanosoma cruzi (strain CL Brener)) (UniProt Q4DSP6).
T4 sequence (whole entry): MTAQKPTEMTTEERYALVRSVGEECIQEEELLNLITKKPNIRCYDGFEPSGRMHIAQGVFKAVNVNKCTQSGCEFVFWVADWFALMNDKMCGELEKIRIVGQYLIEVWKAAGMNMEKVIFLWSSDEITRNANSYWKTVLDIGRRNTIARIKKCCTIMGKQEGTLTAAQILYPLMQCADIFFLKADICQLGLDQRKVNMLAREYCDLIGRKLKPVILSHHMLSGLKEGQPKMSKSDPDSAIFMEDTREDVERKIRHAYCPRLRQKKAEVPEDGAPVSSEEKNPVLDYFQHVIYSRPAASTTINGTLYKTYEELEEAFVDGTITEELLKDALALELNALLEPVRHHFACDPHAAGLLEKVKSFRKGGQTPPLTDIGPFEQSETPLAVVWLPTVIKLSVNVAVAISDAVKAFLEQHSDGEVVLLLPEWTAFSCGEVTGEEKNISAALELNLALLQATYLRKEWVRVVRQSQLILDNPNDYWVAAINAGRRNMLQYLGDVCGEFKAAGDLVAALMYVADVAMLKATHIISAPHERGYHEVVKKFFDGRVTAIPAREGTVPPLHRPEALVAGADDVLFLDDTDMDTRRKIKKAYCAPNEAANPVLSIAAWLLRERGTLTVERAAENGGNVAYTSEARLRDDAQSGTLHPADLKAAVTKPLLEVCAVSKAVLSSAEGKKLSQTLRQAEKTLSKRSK
Briefly: Trypanosoma cruzi tyrosyl tRNA synthetase (TcYRS) _High Tyrosine SOP. Note: in the data most compounds retested in dose-response had high values. Conditions: 30 µM. It counts as functional.

The target in assay [10] is T4, Tyrosyl-tRNA synthetase, putative (Trypanosoma cruzi (strain CL Brener)). Briefly: Trypanosoma cruzi tyrosyl tRNA synthetase (TcYRS) SOP. Conditions: 30 µM. It counts as functional.
Assay [11] has as its target Chromo domain-containing protein 1 (Saccharomyces cerevisiae (strain ATCC 204508 / S288c) (Baker's yeast)) (UniProt P32657). Briefly: ScCHD-1 Enzyme Inhibition Assay. Note: in the data most compounds retested in dose-response had high values. It counts as functional. Conditions: 30 µM.

The structures appear in SMILES notation. For some assays here: Measured potencies and affinities stand elsewhere.

Chain of Protein translocase subunit SecA (Escherichia coli (strain K12)) (P10408 whole entry): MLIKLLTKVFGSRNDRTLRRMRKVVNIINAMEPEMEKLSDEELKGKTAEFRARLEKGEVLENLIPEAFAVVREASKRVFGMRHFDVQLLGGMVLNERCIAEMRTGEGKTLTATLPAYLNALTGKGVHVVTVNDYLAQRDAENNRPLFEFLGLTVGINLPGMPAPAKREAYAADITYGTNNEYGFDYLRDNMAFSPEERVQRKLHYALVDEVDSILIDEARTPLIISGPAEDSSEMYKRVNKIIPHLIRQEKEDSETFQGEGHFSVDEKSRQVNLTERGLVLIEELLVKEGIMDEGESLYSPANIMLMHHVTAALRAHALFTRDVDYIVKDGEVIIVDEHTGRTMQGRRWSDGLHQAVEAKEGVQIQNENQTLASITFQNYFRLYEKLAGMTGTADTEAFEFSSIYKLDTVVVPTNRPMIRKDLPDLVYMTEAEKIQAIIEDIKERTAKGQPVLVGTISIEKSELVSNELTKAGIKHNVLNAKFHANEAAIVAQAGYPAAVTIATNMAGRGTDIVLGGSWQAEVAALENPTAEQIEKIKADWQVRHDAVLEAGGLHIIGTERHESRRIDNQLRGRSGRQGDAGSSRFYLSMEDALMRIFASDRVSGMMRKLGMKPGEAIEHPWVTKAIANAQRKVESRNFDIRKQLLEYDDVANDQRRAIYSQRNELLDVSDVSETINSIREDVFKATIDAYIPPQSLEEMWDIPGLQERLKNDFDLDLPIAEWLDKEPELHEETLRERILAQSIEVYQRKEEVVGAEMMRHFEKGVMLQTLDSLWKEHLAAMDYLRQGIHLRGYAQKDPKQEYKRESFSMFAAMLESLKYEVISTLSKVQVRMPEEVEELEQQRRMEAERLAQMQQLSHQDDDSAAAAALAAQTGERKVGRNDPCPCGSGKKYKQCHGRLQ
Chain of Chromo domain-containing protein 1 (Saccharomyces cerevisiae (strain ATCC 204508 / S288c) (Baker's yeast)) (P32657 whole entry, the tested form may be a part): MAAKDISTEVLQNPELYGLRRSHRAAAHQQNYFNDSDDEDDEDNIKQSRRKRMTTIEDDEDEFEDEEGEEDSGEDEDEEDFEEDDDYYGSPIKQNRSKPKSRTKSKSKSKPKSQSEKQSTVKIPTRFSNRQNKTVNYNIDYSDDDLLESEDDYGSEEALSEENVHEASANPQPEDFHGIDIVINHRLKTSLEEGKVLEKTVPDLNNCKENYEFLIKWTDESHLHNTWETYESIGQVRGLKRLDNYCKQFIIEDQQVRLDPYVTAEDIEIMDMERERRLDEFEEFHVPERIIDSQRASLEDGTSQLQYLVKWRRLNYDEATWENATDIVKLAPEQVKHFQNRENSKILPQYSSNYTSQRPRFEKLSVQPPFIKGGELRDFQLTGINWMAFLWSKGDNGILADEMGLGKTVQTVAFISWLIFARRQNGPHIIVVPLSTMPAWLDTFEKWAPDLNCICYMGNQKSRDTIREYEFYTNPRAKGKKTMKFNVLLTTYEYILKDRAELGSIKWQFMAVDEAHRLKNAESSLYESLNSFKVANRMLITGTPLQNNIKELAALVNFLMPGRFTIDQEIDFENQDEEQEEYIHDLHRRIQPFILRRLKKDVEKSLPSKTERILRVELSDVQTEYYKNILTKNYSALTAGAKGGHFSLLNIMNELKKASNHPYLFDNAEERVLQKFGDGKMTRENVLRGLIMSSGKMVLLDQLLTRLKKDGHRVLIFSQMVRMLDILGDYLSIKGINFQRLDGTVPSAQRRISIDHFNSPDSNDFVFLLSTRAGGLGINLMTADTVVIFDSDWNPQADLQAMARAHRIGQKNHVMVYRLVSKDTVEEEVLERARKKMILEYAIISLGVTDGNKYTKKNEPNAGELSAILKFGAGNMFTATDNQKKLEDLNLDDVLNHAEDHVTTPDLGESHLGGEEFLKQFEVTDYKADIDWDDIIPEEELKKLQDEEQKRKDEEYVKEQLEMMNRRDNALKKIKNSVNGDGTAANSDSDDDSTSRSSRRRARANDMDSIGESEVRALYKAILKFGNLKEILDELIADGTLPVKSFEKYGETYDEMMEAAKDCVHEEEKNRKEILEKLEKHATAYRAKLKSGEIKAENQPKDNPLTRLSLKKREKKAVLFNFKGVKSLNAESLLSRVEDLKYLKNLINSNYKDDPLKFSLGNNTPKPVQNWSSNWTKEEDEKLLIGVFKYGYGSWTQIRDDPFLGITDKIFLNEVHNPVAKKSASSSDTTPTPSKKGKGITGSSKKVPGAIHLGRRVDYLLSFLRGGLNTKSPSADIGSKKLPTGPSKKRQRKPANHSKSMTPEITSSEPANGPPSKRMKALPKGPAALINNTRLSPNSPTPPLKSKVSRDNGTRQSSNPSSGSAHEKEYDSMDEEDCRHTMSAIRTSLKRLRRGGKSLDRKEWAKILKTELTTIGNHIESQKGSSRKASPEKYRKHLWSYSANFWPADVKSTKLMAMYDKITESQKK
Chain of Sialic acid-binding Ig-like lectin 9 (Homo sapiens) (Q9Y336 whole entry): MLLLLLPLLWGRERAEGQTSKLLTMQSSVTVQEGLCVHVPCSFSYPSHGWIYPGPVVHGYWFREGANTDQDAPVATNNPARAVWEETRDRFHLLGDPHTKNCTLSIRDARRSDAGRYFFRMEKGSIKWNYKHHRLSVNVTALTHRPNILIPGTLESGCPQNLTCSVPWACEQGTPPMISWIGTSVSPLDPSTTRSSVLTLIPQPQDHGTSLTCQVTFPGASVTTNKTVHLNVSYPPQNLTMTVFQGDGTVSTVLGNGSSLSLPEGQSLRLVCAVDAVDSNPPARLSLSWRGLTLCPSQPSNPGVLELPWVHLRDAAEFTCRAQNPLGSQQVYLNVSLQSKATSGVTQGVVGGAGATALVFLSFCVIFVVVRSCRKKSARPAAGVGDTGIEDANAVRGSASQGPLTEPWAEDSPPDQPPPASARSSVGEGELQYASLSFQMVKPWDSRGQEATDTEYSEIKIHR

`CCCc1n[nH]c(C2CN(CCCOc3ccccc3)CCO2)n1` (stereo not given): the Percent Effect in assay [1] is -5.86%; in assay [2] it was 1.27%; in assay [3], 7.41%; in assay [4], 1.64%; in [5] it was -1.74%; in assay [6], 1.5%. Moreover, the Percent Effect in [7] is -1.03%; in [8], 2.3%; in [9] it was 4.17%; in assay [10], 7.59%; in assay [11], 13.9%.

With `O=C(CSc1ccncc1)N1C[C@H]2CC[C@@H]1CN(Cc1cccnc1)C2`, the Percent Effect was -4.31% in assay [1]; 16.4% in [2]; 10.6% in assay [3]; 8.46% in assay [4]; 7.05% in assay [5]; 2.27% in [6]. The Percent Effect was 6.74% in assay [7]; 9.78% in assay [8]; 5.38% in assay [9]; 15% in assay [10]; -4% in assay [11].

On to `Cc1noc(C2CCN(C(=O)c3c(C)noc3C)CC2)n1`, for which the Percent Effect in [1] was -3.97%; in assay [2], 10.8%; in assay [3] it was -5.85%; in [4], 7.55%; in assay [5] it was 1.47%; in assay [6], 0.248%. Also, the Percent Effect in [7] is 11.9%; in assay [8] it was -25.3%; in [9], 6.45%; in assay [10], 13.6%; in [11], -4.31%.

On to `Cc1nc2ccnn2c(C)c1CCC(=O)N1CCC(C(N)=O)CC1`, for which the Percent Effect in assay [1] is -6.89%; in [2], 2.63%; in [3], 0.295%; in assay [4] it was -2.71%; in assay [5], -5.32%; in assay [6], 2.88%. Besides, the Percent Effect came to 5.5% in assay [7]; 4.03% in assay [8]; 5.42% in assay [9]; 1.24% in assay [10]; 1.87% in assay [11].

On to `CN1CC(=O)N(c2cccnc2)CC12CCN(C(=O)c1cccnc1)C2` (stereo not given), for which the Percent Effect was 1.61% in assay [1]; 10.7% in assay [2]; 11% in assay [3]; -7.78% in [4]; -3.09% in [5]; -53.9% in assay [6]. In addition, the Percent Effect in [7] was 14.5%; in [8], 2.71%; in assay [9], 6.25%; in [10] it was 10%; in [11] it was -5.77%.

Consider `CN(C)C(=O)[C@H]1C[C@@H]2CCN(C3CCOCC3)C[C@H]2O1`, for which the Percent Effect in [1] was -0.651%; in assay [2], 2.67%; in assay [3], -1.32%; in assay [4] it was -3.17%; in assay [5] it was 4.44%; in assay [6], -50.7%. Further, the Percent Effect was -1.03% in assay [7]; -1.34% in assay [8]; -1.04% in [9]; -5% in assay [10]; -4.08% in assay [11].

Turning to `CSCC(C)(O)CNC(=O)c1ccc(Br)cc1C` (stereo not given), the Percent Effect in assay [1] is 0.706%; in assay [2] it was 0%; in assay [3], 2.08%; in assay [4], -6.13%; in [5], -1.27%; in assay [6], -1.74%. The Percent Effect in assay [7] was 8.15%; in [8], -5.12%; in assay [9] it was 2.15%; in assay [10], 6.17%; in assay [11] it was 0.55%.

Consider `O=C(CCc1ccc(O)cc1)N1CCC(Cc2ccc(CO)cc2)C1` (stereo not given), for which the Percent Effect in [1] is -2.29%; in assay [2], 6.94%; in assay [3], 21.8%; in assay [4] it was -5.94%; in [5], -2.82%; in [6], 1.32%. Besides, the Percent Effect is 8.6% in [7]; -10.8% in [8]; 5.26% in assay [9]; 12.8% in assay [10]; -1.12% in assay [11].

As to `Cc1cc(C[S+]([O-])CC(=O)Nc2c(C)cccc2C)no1` (stereo not given), the Percent Effect in assay [1] was -7.01%; in assay [2], 18.2%; in assay [3], 15.8%; in assay [4], 7.26%; in [5] it was 0.187%; in assay [6], 4.63%. Besides, the Percent Effect in [7] is 2.03%; in assay [8], 5.44%; in [9], 8.74%; in assay [10], 9.76%; in assay [11], -3.01%.

As for `CCOc1ccc(N2CCCN=C2NC(=O)c2ccccc2C)cc1`, the Percent Effect in assay [1] was -3.08%; in [2], 7.79%; in assay [3], -2.01%; in assay [4] it was 4.38%; in [5] it was -0.0983%; in assay [6] it was -5.52%. The Percent Effect in assay [7] was 9.98%; in assay [8], -13.7%; in [9] it was 6.45%; in assay [10], 16.1%; in [11], 106%.

For the origin of these results see ChEMBL document CHEMBL3988442, “University of Dundee, Small-Polar-MMV Screening Library” (2021).
